Results: PubChem BioAssay (NCATS)
“And” between values parts separate entries of the source, which are not always exact repeats. Equal values may be shown once. Records with an inconclusive call do not appear. The source made the active and inactive calls. Unless noted, calls follow the shape of the dose curve; as a rule, active = well fitted inhibition curve with a large enough effect; inconclusive = small, poorly fitted or top-dose-only effect; inactive = flat fitted curve, though single readings scatter.

Experiments:
[1] = qHTS profiling for inhibitors of Plasmodium falciparum proliferation (AID 504749); also: nearly all actives have a fitted effect of over 60% in size;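 as to activity, negative = inhibition: 0% = DMSO vehicle and full inhibition = artemisinin control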; conditions: P. falciparum in erythrocytes, SYBR Green DNA, 72 h
How it was run: (§1)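 SYBR Green fluorescence of parasite DNA, read after lysis and overnight dark incubation, measured growth over 72 h in erythrocyte culture at 0.3% parasitemia and 2.5% hematocrit. Data normalised to DMSO and 0.29 uM artemisinin, with plate-drift correction.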

3D7 = test: as above; conditions: P. falciparum in erythrocytes, SYBR Green DNA, 72 h; series mostly up to 28.7 µM
How it was run: as §1

7G8 = test: as above; conditions: P. falciparum in erythrocytes, SYBR Green DNA, 72 h; series mostly up to 28.7 µM
How it was run: as §1

AA1029 = test: as above; conditions: P. falciparum in erythrocytes, SYBR Green DNA, 72 h; series mostly up to 28.7 µM
How it was run: as §1

AS120 = test: as above; conditions: P. falciparum in erythrocytes, SYBR Green DNA, 72 h; series mostly up to 28.7 µM
How it was run: as §1

ATS189 = test: as above; conditions: P. falciparum in erythrocytes, SYBR Green DNA, 72 h; series mostly up to 28.7 µM
How it was run: as §1

ATS95 = test: as above; conditions: P. falciparum in erythrocytes, SYBR Green DNA, 72 h; series mostly up to 28.7 µM
How it was run: as §1

C2A = test: as above; conditions: P. falciparum in erythrocytes, SYBR Green DNA, 72 h; series mostly up to 28.7 µM
How it was run: as §1

CP185 = test: as above; conditions: P. falciparum in erythrocytes, SYBR Green DNA, 72 h; series mostly up to 28.7 µM
How it was run: as §1

CP191 = test: as above; conditions: P. falciparum in erythrocytes, SYBR Green DNA, 72 h; series mostly up to 28.7 µM
How it was run: as §1

CP192 = test: as above; conditions: P. falciparum in erythrocytes, SYBR Green DNA, 72 h; series mostly up to 28.7 µM
How it was run: as §1

CP194 = test: as above; conditions: P. falciparum in erythrocytes, SYBR Green DNA, 72 h; series mostly up to 28.7 µM
How it was run: as §1

CP201 = test: as above; conditions: P. falciparum in erythrocytes, SYBR Green DNA, 72 h; series mostly up to 28.7 µM
How it was run: as §1

CP203 = test: as above; conditions: P. falciparum in erythrocytes, SYBR Green DNA, 72 h; series mostly up to 28.7 µM
How it was run: as §1

CP211 = test: as above; conditions: P. falciparum in erythrocytes, SYBR Green DNA, 72 h; series mostly up to 28.7 µM
How it was run: as §1

[2] = qHTS for identification of novel therapeutic agents for treatment of microphthalmiaassociated transcription factor (MiT) renal cell carcinoma (RCC) (AID 1963991; calls by dose curve); conditions: CellTiter-Glo, 48 h; for z-score: stronger effect = lower value; for Potency: active = Z-AUC below -0.8 in all three lines
How it was run: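 Three TFE3-fusion RCC lines (UOK109, UOK124, UOK145), 500 cells/well in complete medium, were treated with MIPE 4.0 compounds for 48 hours at 37 C. Viability was by CellTiter-Glo luminescence, normalized to DMSO (100%) and empty wells (0%); curves fitted over 11 concentrations.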

[3] = at 28.7 µM (top of the series), parasite line A
[4] = at 28.7 µM (top of the series), parasite line B
[5] = TFE3-RCC UOK109 viability, measured here: UOK109 Z-AUC
[6] = TFE3-RCC viability, measured here: UOK124 Z-AUC
[7] = TFE3-RCC viability, measured here: UOK145 Z-AUC
Potency is read from the fitted curve at half-maximal effect.

CC(=O)c1ccc(S(=O)(=O)NC(=O)NC2CCCCC2)cc1
inactive: activity, negative = inhibition [1, 3] 3.57% | activity, negative = inhibition [1, 4] 7.49% | outcome (3D7) | Potency (7G8) | outcome (AA1029) | Potency (AS120) | Potency (ATS189) | outcome (ATS95) | outcome (C2A) | outcome (CP185) | Potency (CP191) | Potency (CP192) | Potency (CP194) | outcome (CP201) | outcome (CP203) | Potency (CP211)

O=C(OCC#CCSc1nnc(-c2cccc3ccccc23)o1)c1cc2ccccc2s1
0.162: z-score [2, 7]
0.66: z-score [2, 6]
0.144: z-score [2, 5]

NC1CCC(Nc2nc(Nc3ccc(C(=O)N4CCCCC4)cc3)c3ncn(-c4cccc(F)c4)c3n2)CC1 (stereo not drawn)
0.657: z-score [2, 7]
0.539: z-score [2, 6]
0.32: z-score [2, 5]

COc1ccccc1N1CCN(CCCNc2cc(=O)n(C)c(=O)n2C)CC1
inactive: activity, negative = inhibition [1, 3] -3.41% and -6.84% | activity, negative = inhibition [1, 4] -11.7% and -0.932% | outcome (3D7) | Potency (7G8) | outcome (AA1029) | Potency (AS120) | Potency (ATS189) | outcome (ATS95) | outcome (C2A) | outcome (CP185) | Potency (CP191) | Potency (CP192) | Potency (CP194) | outcome (CP201) | outcome (CP203) | Potency (CP211)

CCCNC(=O)NS(=O)(=O)c1ccc(Cl)cc1
inactive: activity, negative = inhibition [1, 3] 14.4% | activity, negative = inhibition [1, 4] 10.3% | outcome (3D7) | Potency (7G8) | outcome (AA1029) | Potency (AS120) | Potency (ATS189) | outcome (ATS95) | outcome (C2A) | outcome (CP185) | Potency (CP191) | Potency (CP192) | Potency (CP194) | outcome (CP201) | outcome (CP203) | Potency (CP211)

O=C(O)c1cc(-c2ccccc2)nc2ccccc12
inactive: activity, negative = inhibition [1, 3] -2.25% | activity, negative = inhibition [1, 4] 7.48% | outcome (3D7) | Potency (7G8) | outcome (AA1029) | Potency (AS120) | Potency (ATS189) | outcome (ATS95) | outcome (C2A) | outcome (CP185) | Potency (CP191) | Potency (CP192) | Potency (CP194) | outcome (CP201) | outcome (CP203) | Potency (CP211)

CCC(CC)[C@H](NC(C)=O)[C@@H]1[C@H](O)[C@@H](C(=O)O)C[C@@H]1N=C(N)N
0.127: z-score [2, 5]
-0.172: z-score [2, 6]
-0.0122: z-score [2, 7]

CN(C)CCC(c1ccccc1)c1ccccn1 (stereo not drawn)
active: Potency (7G8) 5.62 µM
inactive: activity, negative = inhibition [1, 3] 8.91% | activity, negative = inhibition [1, 4] 5.22% | outcome (3D7) | Potency (AS120) | Potency (ATS189) | outcome (C2A) | Potency (CP191) | outcome (CP201) | Potency (CP211)

CCN1CCC[C@H]1CNC(=O)c1cc(S(N)(=O)=O)ccc1OC
inactive: activity, negative = inhibition [1, 3] 7.08% | activity, negative = inhibition [1, 4] 23% | outcome (3D7) | Potency (7G8) | outcome (AA1029) | Potency (AS120) | Potency (ATS189) | outcome (ATS95) | outcome (C2A) | outcome (CP185) | Potency (CP191) | Potency (CP192) | Potency (CP194) | outcome (CP201) | outcome (CP203) | Potency (CP211)

CCN(CC)C(=O)c1ccc(O)c(OC)c1
inactive: activity, negative = inhibition ([1]; at 12.8 µM (top of the series), parasite line A) 6.06% | activity, negative = inhibition ([1]; at 12.8 µM (top of the series), parasite line B) 6.5% | activity, negative = inhibition [1, 3] 14.7% | activity, negative = inhibition [1, 4] -14.5% | outcome (3D7) | Potency (7G8) | outcome (AA1029) | Potency (AS120) | Potency (ATS189) | outcome (ATS95) | outcome (C2A) | outcome (CP185) | Potency (CP191) | Potency (CP192) | Potency (CP194) | outcome (CP201) | outcome (CP203) | Potency (CP211)

O=C(NCCN1CCOCC1)c1ccc(Cl)cc1
inactive: activity, negative = inhibition [1, 3] 9.62% | activity, negative = inhibition [1, 4] 3.61% | outcome (3D7) | Potency (7G8) | outcome (AA1029) | Potency (AS120) | Potency (ATS189) | outcome (ATS95) | outcome (C2A) | outcome (CP185) | Potency (CP191) | Potency (CP192) | Potency (CP194) | outcome (CP201) | outcome (CP203) | Potency (CP211)

NCCS
inactive: activity, negative = inhibition [1, 3] 9.12% | activity, negative = inhibition [1, 4] 7.21% | outcome (3D7) | Potency (7G8) | outcome (AA1029) | Potency (AS120) | Potency (ATS189) | outcome (ATS95) | outcome (C2A) | outcome (CP185) | Potency (CP191) | Potency (CP192) | Potency (CP194) | outcome (CP201) | outcome (CP203) | Potency (CP211)

O=C(O)C=Cc1ccc(O)c(O)c1
0.19: z-score [2, 6]
0.564: z-score [2, 7]
1.03: z-score [2, 5]

Cc1cccc(C)c1OCC(C)N (stereo not drawn)
inactive: activity, negative = inhibition [1, 3] 7.67% | activity, negative = inhibition [1, 4] -7.13% | outcome (3D7) | Potency (ATS189) | outcome (C2A) | outcome (CP185) | Potency (CP192) | outcome (CP201) | Potency (CP211)

COc1ccc2c3c1OC1C[C@@H](O)C=C[C@@]31CCN(C)C2 (stereo partly drawn)
0.657: z-score [2, 5]
-0.117: z-score [2, 7]
0.378: z-score [2, 6]

CC(=NNC(=S)N1CCC1)c1ccccn1
active: Potency ([2]; TFE3-RCC UOK109 viability) 0.00332 µM
-1.96: z-score [2, 6]
-4: z-score [2, 5]
-2.39: z-score [2, 7]

CCc1ccc(C=C2SC(=S)NC2=O)cc1
0.457: z-score [2, 6]
-0.976: z-score [2, 7]
-0.104: z-score [2, 5]

O=C1NC(=O)C(c2ccccc2)(c2ccccc2)N1
inactive: activity, negative = inhibition [1, 3] 3.02% | activity, negative = inhibition [1, 4] -26.3% | outcome (3D7) | Potency (7G8) | outcome (AA1029) | Potency (AS120) | Potency (ATS189) | outcome (ATS95) | outcome (C2A) | outcome (CP185) | Potency (CP191) | Potency (CP192) | Potency (CP194) | outcome (CP201) | outcome (CP203) | Potency (CP211)

CO[C@H]1C=CC=C(C)C(=O)NC2=CC(=O)C(NCCN(C)C)=C(C[C@@H](C)C[C@H](OC)[C@@H](O)[C@@H](C)C=C(C)[C@@H]1OC(N)=O)C2=O
-3.65: z-score [2, 6]
-1.68: z-score [2, 7]
-1.45: z-score [2, 5]
active: Potency ([2]; TFE3-RCC UOK109 viability) 2.64 µM

O=C1NCC2(CCN(CCc3ccccc3)CC2)O1
inactive: activity, negative = inhibition [1, 3] 12% | activity, negative = inhibition [1, 4] 1.55% | outcome (3D7) | Potency (7G8) | outcome (AA1029) | Potency (AS120) | Potency (ATS189) | outcome (ATS95) | outcome (C2A) | outcome (CP185) | Potency (CP191) | Potency (CP192) | Potency (CP194) | outcome (CP201) | outcome (CP203) | Potency (CP211)

CCOC(=O)O[C@]1(C(=O)OCCl)CC[C@@H]2[C@H]3CCC4=CC(=O)C=C[C@]4(C)[C@@H]3[C@@H](O)C[C@@]21C
inactive: activity, negative = inhibition [1, 3] -7.57% | activity, negative = inhibition [1, 4] 4.48% | outcome (3D7) | outcome (AA1029) | Potency (AS120) | Potency (ATS189) | outcome (ATS95) | outcome (C2A) | outcome (CP185) | Potency (CP191) | Potency (CP192) | Potency (CP194) | outcome (CP201) | outcome (CP203) | Potency (CP211)
0.837: z-score [2, 6]
0.509: z-score [2, 5]
2.11: z-score [2, 7]

CC1(C)O[C@H]2C[C@@H]3[C@H]4CCC5=CC(=O)C=C[C@]5(C)[C@@]4(F)[C@@H](O)C[C@]3(C)[C@]2(C(=O)CO)O1
inactive: activity, negative = inhibition [1, 3] -0.373% | activity, negative = inhibition [1, 4] -9.39% | outcome (3D7) | outcome (AA1029) | Potency (ATS189) | outcome (ATS95) | outcome (C2A) | outcome (CP185) | Potency (CP191) | Potency (CP192) | Potency (CP194) | outcome (CP201) | outcome (CP203) | Potency (CP211)
active: Potency (7G8) 8.91 µM

OC[C@H]1O[C@@H](Oc2cc(O)cc(C=Cc3ccc(O)cc3)c2)[C@H](O)[C@@H](O)[C@H]1O
0.664: z-score [2, 5]
0.547: z-score [2, 6]
1.48: z-score [2, 7]
